Molecules are shown by their SMILES. This is part of a sample that, as a whole, favours compounds with a hit. Of some 83,000 tested, about 20% had one in any assay.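 Note: values are percent growth. 100 is the growth of untreated cells, values between 100 and 0 indicate rising inhibition; between -100 and 0 indicates cell death.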 Values without a mark were called inactive. Active and inactive are the calls of the source. The calls were made as follows: active = growth percent below 10; inactive = the rest.

Test systems include T-47D breast; BT-549 breast; MDA-MB-435 melanoma; SW-620 colon; MCF7 breast; HCT-116 colon; HCC-2998 colon; KM12 colon; MDA-MB-468 breast.
Assay in all cases: NCI-60 one-dose screen, 48 h (100 = growth as untreated, 0 = no growth, -100 = all killed)
Common to all, as to conditions: 10 µM

With `CC1=C(C(=O)OC(C)C)C(c2ccc(O)cc2)NC(=S)N1` (configuration not stated), the growth was 102% in the assay on T-47D breast; 82.7% with BT-549 breast; 110% with MDA-MB-435 melanoma; 120% in the assay on SW-620 colon; 97.7% in the assay on MCF7 breast; 98.1% in the assay with HCT-116 colon. Besides, the results for the growth in the assay with HCC-2998 colon, with KM12 colon and in the assay on MDA-MB-468 breast were 107%, 106% and 99%, respectively.

Turning to `N#Cc1ccc(NC(=O)CSc2ccc(-c3ccc(Br)cc3)nn2)cc1`, the growth in the assay with T-47D breast is 46.9%; in the assay with BT-549 breast it was 70.5%; with MDA-MB-435 melanoma, 65.1%; with SW-620 colon it was 91.1%; in the assay with MCF7 breast it was 56.2%; in the assay on HCT-116 colon, 64%. Further, the results for the growth with HCC-2998 colon, in the assay with KM12 colon and in the assay on MDA-MB-468 breast were 92.9%, 76.7% and 62.5%, respectively.

For `COc1ccc(C(=O)/C=C/c2cc(C(F)(F)F)cc(C(F)(F)F)c2)cc1S(N)(=O)=O`, the growth was -59.8% (active) with T-47D breast; -65.8% (active) in the assay with BT-549 breast; -69.2% (active) in the assay with MDA-MB-435 melanoma; -58% (active) with SW-620 colon; -72.5% (active) with MCF7 breast; -59.1% (active) with HCT-116 colon. The growth in the assay with HCC-2998 colon is -98.3% (active); with KM12 colon, -75.4% (active); in the assay with MDA-MB-468 breast, -95.2% (active).

On to `O=C(NO)c1ccc(CN2CCN(c3nc(-c4ccccc4)c4ccccc4n3)CC2)cc1`, for which the growth in the assay with T-47D breast was 8.88% (active); in the assay on BT-549 breast, 35.8%; in the assay on MDA-MB-435 melanoma it was 27.8%; in the assay on SW-620 colon it was 15.6%; in the assay on MCF7 breast it was 9.79% (active); with HCT-116 colon it was 18.9%. The results for the growth in the assay with HCC-2998 colon, in the assay with KM12 colon and in the assay on MDA-MB-468 breast were 12.6%, 18.7% and -14.2% (active), respectively.

As to `O=C(CSc1nnc(-c2c[nH]c3ccccc23)n1-c1ccccc1)Nc1ccc(C(=O)/C=C/c2cccc([N+](=O)[O-])c2)cc1`, the growth was 57.5% in the assay with T-47D breast; 93.5% in the assay with BT-549 breast; 98.9% with MDA-MB-435 melanoma; 101% in the assay on SW-620 colon; -6.63% (active) in the assay on MCF7 breast; -54% (active) in the assay on HCT-116 colon. For the same molecule, the growth in the assay on HCC-2998 colon was 62.7%; with KM12 colon, 88.7%; in the assay with MDA-MB-468 breast it was 75.4%.

With `Nc1n[nH]c2cccc(C#Cc3cccc(NC(=O)Nc4cc(C(F)(F)F)cc(C(F)(F)F)c4)c3)c12`, the growth was -11.3% (active) in the assay with T-47D breast; -66.8% (active) in the assay with BT-549 breast; -76.7% (active) in the assay on MDA-MB-435 melanoma; -75.7% (active) with SW-620 colon; -37.2% (active) in the assay with MCF7 breast; 2.34% (active) in the assay on HCT-116 colon. Moreover, the growth is -95.3% (active) with HCC-2998 colon, -61.5% (active) with KM12 colon and -59.7% (active) with MDA-MB-468 breast.

Consider `COc1ccc(NC(=O)Cn2c(/C=C/c3ccc(N(C)C)cc3)nc3ccccc3c2=O)cc1`, for which the growth in the assay on T-47D breast was 44.2%; with BT-549 breast it was -9.99% (active); in the assay with MDA-MB-435 melanoma, 54.3%; in the assay with SW-620 colon it was 48%; in the assay with MCF7 breast, 21.5%; in the assay with HCT-116 colon, 28.6%. In addition, the growth with HCC-2998 colon was 63%; in the assay on KM12 colon, 50.5%; in the assay with MDA-MB-468 breast it was -25.4% (active).

As for `Cc1ccc(NC(=O)NCn2c(=O)[nH]c3ccccc3c2=O)cc1`, the growth in the assay on T-47D breast was 79.6%; in the assay with BT-549 breast it was 115%; with MDA-MB-435 melanoma, 86.3%; with SW-620 colon, 78.5%; in the assay with MCF7 breast it was 72%; in the assay on HCT-116 colon it was 60.1%. Also, the values for the growth in the assay on HCC-2998 colon, in the assay with KM12 colon and with MDA-MB-468 breast were 102%, 98.9% and 84.1%, respectively.

Consider `CNC(=O)c1cc(-c2ccc(NC(=O)Nc3ccc(C)cc3)cc2)nc2cccnc12`, for which the growth in the assay with T-47D breast is 89.6%; in the assay with BT-549 breast, 104%; in the assay on MDA-MB-435 melanoma it was 109%; in the assay on SW-620 colon, 104%; with MCF7 breast it was 45.6%; with HCT-116 colon, 89.7%. Besides, the growth in the assay on HCC-2998 colon is 121%; in the assay on KM12 colon, 102%; with MDA-MB-468 breast it was -14.3% (active).

`O=C(CNc1nc(-c2ccccc2)cs1)Nc1ccc([N+](=O)[O-])cc1Cl`: the growth in the assay on T-47D breast was 12.5%; with BT-549 breast, 8.83% (active); with MDA-MB-435 melanoma, 44%; in the assay on SW-620 colon it was 23.2%; in the assay on MCF7 breast it was 9.27% (active); with HCT-116 colon, 21.4%. Besides, the values for the growth in the assay with HCC-2998 colon, in the assay on KM12 colon and in the assay with MDA-MB-468 breast were 7.28% (active), 29.1% and -30.3% (active), respectively.

Consider `COc1ccc2nc(Cl)c(-c3cc(-c4ccccc4)nc(N)n3)cc2c1`, for which the growth in the assay with T-47D breast is 30.6%; with BT-549 breast, -11.1% (active); in the assay with MDA-MB-435 melanoma it was 45.5%; in the assay on SW-620 colon, -60.2% (active); with MCF7 breast it was 4.28% (active); in the assay with HCT-116 colon, -92.1% (active). Besides, the growth with HCC-2998 colon was 62.6%; in the assay on KM12 colon, -0.39% (active); in the assay on MDA-MB-468 breast, 14.9%.

Take `Cc1ccc(/C(CSc2nnc(-c3c[nH]c4ccccc34)n2-c2ccccc2)=N/O)cc1`: the growth is -47.3% (active) in the assay on T-47D breast; -75.5% (active) in the assay with BT-549 breast; -100% (active) in the assay with MDA-MB-435 melanoma; -80.4% (active) with SW-620 colon; -55% (active) in the assay on MCF7 breast; 2.62% (active) in the assay on HCT-116 colon. Further, the figures for the growth in the assay on HCC-2998 colon, with KM12 colon and with MDA-MB-468 breast were -41.9% (active), 50.2% and -88.8% (active), respectively.

For the molecule `COc1ccc(CN2[C@H](C(=O)NCc3ccc(C(=O)NO)cc3)Cc3c([nH]c4ccccc34)[C@H]2C2CC2)cc1`, the growth with T-47D breast is 40.4%; in the assay with BT-549 breast it was 58.6%; in the assay on MDA-MB-435 melanoma it was 18.1%; in the assay with SW-620 colon, 30.9%; in the assay on MCF7 breast it was 36.8%; in the assay on HCT-116 colon it was 23%. Besides, the growth with HCC-2998 colon was 33%; in the assay with KM12 colon, 44.7%; in the assay with MDA-MB-468 breast, 3.8% (active).
